The whole screen tested about 360,000 compounds, of which about 25,000 (6.9%) were called active. Inconclusive results (about 9%) are left out. The entries come from a sample that favours actives as a whole. A number with no mark means an inactive call. The call rests on the fitted dose curve; in most records, active means well fitted inhibition curve with a large enough effect; inconclusive means small, poorly fitted or top-dose-only effect; inactive means flat fitted curve, though single readings scatter.
Potency means the concentration at half of the fitted maximal effect.

Chain of Luciferin 4-monooxygenase (Photinus pyralis) (P08659 whole entry, looked up): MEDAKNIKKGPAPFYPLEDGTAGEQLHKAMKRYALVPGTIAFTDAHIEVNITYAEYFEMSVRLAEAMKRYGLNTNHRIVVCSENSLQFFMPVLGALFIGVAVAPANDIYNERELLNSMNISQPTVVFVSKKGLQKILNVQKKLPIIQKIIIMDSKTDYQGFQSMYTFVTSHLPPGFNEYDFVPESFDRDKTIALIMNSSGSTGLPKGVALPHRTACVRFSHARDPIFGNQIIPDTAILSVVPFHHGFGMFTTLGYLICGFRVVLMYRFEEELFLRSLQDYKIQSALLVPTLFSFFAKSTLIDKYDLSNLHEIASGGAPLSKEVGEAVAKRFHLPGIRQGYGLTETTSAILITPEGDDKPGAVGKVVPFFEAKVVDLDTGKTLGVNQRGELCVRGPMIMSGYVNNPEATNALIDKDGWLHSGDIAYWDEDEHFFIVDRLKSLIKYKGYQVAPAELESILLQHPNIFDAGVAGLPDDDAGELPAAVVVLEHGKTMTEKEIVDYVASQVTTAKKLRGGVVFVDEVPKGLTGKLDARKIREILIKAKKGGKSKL

The target of the assay is Luciferin 4-monooxygenase (Photinus pyralis) (UniProt P08659). Description: qHTS profiling assay for firefly luciferase inhibitor/activator using purifed enzyme and Km concentrations of substrates (counterscreen for miR-21 project). Further: nearly all actives have a fitted effect of over 55% in size.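 On activity change, negative = inhibition: plate controls were vehicle for no effect and reference inhibitor for full effect.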 The note with it: purified FLuc, luminescence inhibition; series mostly up to 57.5 µM; activity change, negative = inhibition: at the top concentration. The method, boiled down:
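Biochemical qHTS of compounds, final roughly 60 µM downward over six points, against 10 nM purified firefly luciferase using Km concentrations of substrates (10 uM D-luciferin, 10 uM ATP) in Tris acetate pH 7.5 buffer; luminescence output.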
For orientation: In qHTS, concentration-response curves come from the screen itself.
As to `CN(CC(=O)NCCc1ccc(F)cc1)CC(=O)Nc1ccc(F)c(F)c1F`, the “activity change, negative = inhibition” value is 2.43%.
The same measure, in the same setting: under `CCOC(=O)c1cccc(NC(=O)c2cc(S(=O)(=O)N3CCCC(C)C3)cn2C)c1` (stereo not drawn) stands 4.78%.
For `COc1ccc(C(=O)Nc2cc(C)c(NC(=O)c3ccccc3OC)cn2)cc1`, the Potency is 2.13 µM (active).
Take `CC1(C)CC(=O)C=C(c2cccc3c2Oc2ccccc2S3)C1`: the “activity change, negative = inhibition” value is -3.41%.
For the molecule `C#CCOc1ccc(/C=C2/C(=O)NN(c3ccccc3)C2=O)cc1OC`, the Potency is 0.849 µM (active).
With `O=C(Cn1c(=O)nc(-c2ccccc2)c2cc(Cl)ccc21)NCc1ccc(Cl)cc1`, the “activity change, negative = inhibition” value is 3.37%.
For the molecule `Cc1ccc(OS(=O)Nc2cccc3nccnc23)cc1` (stereo not drawn), the “activity change, negative = inhibition” value was -1.56%.
With `FC(F)(F)c1cnc(Oc2ccccc2-c2nnc(-c3ccc(Cl)cc3)o2)c(Cl)c1`, the “activity change, negative = inhibition” value is -19.2%.
On the same count and under the same terms, as for `CC(C)c1c(C(=O)N/N=C/c2ccc(-c3ccccc3)cc2)nnn1-c1nonc1N`, the figure is 0.559%.
In the case of `CCS(=O)(=O)n1nc(-c2ccccc2)nc1SCc1ccccc1`, the Potency is 10.7 µM (active).
For the molecule `Cc1ccc(N/N=C2\COC(C)(C)CC2=O)cc1`, the Potency is 7.57 µM (active).
For the molecule `CC(=O)c1ccc(N2Cc3ccccc3C2)cc1`, the Potency is 10.7 µM (active).
Regarding `CCc1ccc(-n2nc(C)c3c(C)cc(=O)n(CC(=O)Nc4ccc(F)cc4C)c32)cc1`, the “activity change, negative = inhibition” value is 1.92%.
As to `Cc1cccc(NC(=O)COc2ccccc2C)n1`, the Potency is 13.5 µM (active).
`CCOc1ccccc1CNC(=O)Nc1cn(CC(C)C)c(=O)c2ccccc12`: the “activity change, negative = inhibition” value is -8.92%.
As to `O=C(CSc1nnc(-c2ccncc2)n1-c1ccccc1)Nc1ccc(Cl)c(Cl)c1`, the “activity change, negative = inhibition” value is -1.04%.
On to `Cc1cc(C(=O)OCC(=O)Nc2nnc(C(C)C)s2)c2ccccc2n1`, for which the “activity change, negative = inhibition” value was 3.05%.
As to `COc1ccc(-c2nc3sc(CCNS(=O)(=O)c4ccc(F)c(C)c4)c(C)n3n2)cc1`, the “activity change, negative = inhibition” value is -19%.
Still for that read-out and setting: as for `CCOC(=O)c1ccc(NC(=O)C2CCN(S(=O)(=O)c3ccc4c(c3)CCCC(=O)N4)CC2)cc1`, the figure is -2.69%; as for `CCCc1ccc(OCc2ccc(C(=O)N/N=C/c3cccc([N+](=O)[O-])c3)o2)c(OC)c1`, 0.233%; as for `O=C(NC1CCN(Cc2ccccc2)CC1)c1ccc(Cn2c(=O)c3ccccc3n(Cc3cccc(F)c3)c2=O)cc1`, -5.59%.
Consider `CSc1ccc(CCNC(=O)c2cnn(-c3ccccc3)c2-n2cccc2)cc1`, for which the “activity change, negative = inhibition” value is -14.2%.
In the case of `Cc1ccc(C2c3[nH]c4ccccc4c3CCN2C(=O)c2cccc(C)c2)cc1` (stereo not drawn), the “activity change, negative = inhibition” value is -0.203%.
In the case of `O=C(Nc1nnc(CCc2ccccc2)s1)C1CCCO1` (stereo not drawn), the “activity change, negative = inhibition” value was -2.69%.
On the same count and under the same terms, under `O=C(CN1C(=O)COc2ccc(Cl)cc21)Nc1ccc(N2CCOCC2)cc1` stands -0.823%.
On the same count and under the same terms, under `CCSc1nnc2c(n1)OC(c1ccc(OCC(=O)O)cc1)Nc1ccccc1-2` (stereo not drawn) stands -13.1%; under `O=C(NC(Nc1nc2ccc([N+](=O)[O-])cc2s1)(C(F)(F)F)C(F)(F)F)c1ccccc1`, -0.0039%.
With `Cc1c(Cl)cccc1NC(=O)C1CCCN(c2ncnc3onc(C)c23)C1` (stereo not drawn), the “activity change, negative = inhibition” value was 10.6%.
Same read-out and setting: as for `Cc1nn(CC(=O)Nc2ccc(C#N)cc2)c(C)c1[N+](=O)[O-]`, the figure is 1.77%.
Same read-out and setting: as for `CCn1c2ccccc2c2cc(CN3CCN(Cc4cccc(Cl)c4)CC3)ccc21`, the figure is -0.946%.
Consider `CCCCOC(=O)/C(C#N)=C/c1ccc(-c2cccc(C(F)(F)F)c2)o1`, for which the “activity change, negative = inhibition” value is 3.51%.
Turning to `Cc1ccc(C)c(N2CCN(Cc3nnc(-c4ccccc4)o3)CC2)c1`, the “activity change, negative = inhibition” value is 2.45%.
The same measure, in the same setting: under `Cn1c(=O)c2c(nc(Oc3ccc(C#N)cc3)n2Cc2ccc(Cl)cc2Cl)n(C)c1=O` stands -3.98%; under `COc1ccc(C(=O)N[C@H](C(=O)NCc2ccccc2)C(C)C)cc1`, 0.173%.
The same measure, in the same setting: as for `CCOCCCNc1c(CC)c(C)c(C#N)c2nc3ccccc3n12`, the figure is 0.35%; as for `Cc1c(C)n(Cc2ccc(Cl)cc2)c2ccc(C(=O)NCCc3ccc(S(N)(=O)=O)cc3)cc12`, -12%.
As to `CCOC(=O)c1ccc(NC(=O)Cc2cccs2)cc1`, the Potency was 15.1 µM (active).
For the molecule `Cc1[nH]nc(-c2ccc(OCc3cnn(-c4ccccc4)c3)cc2O)c1Oc1ccc(Cl)cc1`, the “activity change, negative = inhibition” value was 0.697%.
Regarding `Cc1cc(C)cc(OC(C)C(=O)Nc2nc3c(s2)CCCC3)c1` (stereo not drawn), the “activity change, negative = inhibition” value is -9.73%.
The same measure, in the same setting: as for `CC(=O)Oc1ccc2c(C)c(CC(C)O)c(=O)oc2c1` (stereo not drawn), the figure is -1.05%; as for `CCCCN(CC)C(=S)Nc1ccc2nc3n(c(=O)c2c1)CCCCC3`, 3.88%.
On the same count and under the same terms, as for `COc1cc2c(cc1OC)CN(C(C)C(=O)Nc1cccc(S(=O)(=O)N3CCOCC3)c1)CC2` (stereo not drawn), the figure is 5.89%; as for `CCOC(=O)C(Cc1ccccc1)NC(=O)CCC(=O)c1ccc(OC)cc1` (stereo not drawn), 5.51%.
For `CCC(C)Cn1c(O)cc2nn(-c3nc4ccccc4s3)c(=O)c-2c1C` (stereo not drawn), the Potency is 0.301 µM (active).
Regarding `O=S(=O)(c1cccc(S(=O)(=O)N2CCC(n3nnc4ccccc43)CC2)c1)N1CCCCC1`, the “activity change, negative = inhibition” value is 0.624%.
As for `Cc1ccc(-c2nn(-c3ccccc3)cc2C(=O)Nc2cccc(S(=O)(=O)N3CCOCC3)c2)cc1`, the “activity change, negative = inhibition” value was -3.14%.
With `Cc1ccc(Cn2c(=O)n(Cc3nc(-c4ccccc4)no3)c(=O)c3cc4c(cc32)OCO4)cc1`, the “activity change, negative = inhibition” value is -5.64%.
Regarding `COc1cccc(NC(=O)Nc2nnc(N3CCCCC3C)s2)c1` (stereo not drawn), the Potency was 13.5 µM (active).
On to `CC(=O)Nc1ccc(NC(=O)c2cc3sccc3n2Cc2ccc(F)cc2)cc1`, for which the “activity change, negative = inhibition” value was -7.58%.
Same read-out and setting: under `NC(=O)c1ccc(NC(=O)COC(=O)c2ccc([N+](=O)[O-])cc2)cc1` stands -0.303%.
In the case of `CCCc1ccc(C(=O)COC(=O)CN2C(=O)NC3(CCCCC3C)C2=O)cc1` (stereo not drawn), the Potency is 26.9 µM (active).
In the case of `Cn1c(SCC(=O)Nc2ccc(Br)cc2F)nnc1-c1ccco1`, the “activity change, negative = inhibition” value is -15.5%.
Same read-out and setting: as for `Cc1ccccc1OC/C(O)=C(\C#N)c1nc2ccccc2[nH]1`, the figure is 0.866%.

(Values after PubChem BioAssay AID588342 (National Center for Advancing Translational Sciences (NCATS), 2011).)
